# In PubChem BioAssay AID493170 (National Center for Advancing Translational Sciences (NCATS), 2011):
# Inconclusive results are not listed. Entries that show only a call come without a potency. Activity calls are given as the source filed them. Calls come from the whole dose curve; as a rule, active = well fitted inhibition curve with a large enough effect; inconclusive = small, poorly fitted or top-dose-only effect, or effect the other way; inactive = flat fitted curve, though single readings scatter.
# Biological target: Ubiquitin carboxyl-terminal hydrolase 2 (Homo sapiens) (UniProt O75604)
# Test: Ub-rhodamine 110 based assay for inhibitors Ubiquitin-specific Protease USP2a; note: nearly all actives have a fitted effect of over 50% in size
# Method in brief: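 5 nM USP2a preincubated with compounds for 30 min at RT in 20 mM Tris-HCl pH 8.0, 2 mM CaCl2, 2 mM beta-mercaptoethanol, 0.05% CHAPS. Cleavage of 150 nM Ub-rhodamine 110 read kinetically (Ex 485/Em 531) for 7 min.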
# Potency is the fitted concentration of half-maximal effect.
# Ubiquitin carboxyl-terminal hydrolase 2 (Homo sapiens), sequence (O75604 whole entry, looked up): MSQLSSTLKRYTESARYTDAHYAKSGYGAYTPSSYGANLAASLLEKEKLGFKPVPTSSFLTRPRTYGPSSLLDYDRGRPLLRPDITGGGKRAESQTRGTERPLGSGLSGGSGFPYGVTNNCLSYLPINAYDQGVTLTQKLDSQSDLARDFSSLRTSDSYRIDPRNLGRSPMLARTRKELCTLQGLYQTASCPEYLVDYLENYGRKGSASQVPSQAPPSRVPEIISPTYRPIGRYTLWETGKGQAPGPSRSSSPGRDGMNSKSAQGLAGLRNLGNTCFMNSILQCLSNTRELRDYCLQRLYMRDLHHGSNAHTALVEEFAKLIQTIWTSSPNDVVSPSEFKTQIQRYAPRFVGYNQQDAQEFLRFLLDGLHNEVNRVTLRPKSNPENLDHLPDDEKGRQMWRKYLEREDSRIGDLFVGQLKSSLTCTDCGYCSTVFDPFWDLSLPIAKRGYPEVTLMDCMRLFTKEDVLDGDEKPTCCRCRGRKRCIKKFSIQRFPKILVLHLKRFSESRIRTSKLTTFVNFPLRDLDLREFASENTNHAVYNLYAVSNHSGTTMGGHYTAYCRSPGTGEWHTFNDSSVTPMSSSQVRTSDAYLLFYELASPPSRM
row,Structure (SMILES),Potency
1,CCc1cc(C(=O)N=Nc2c(O)[nH]c3ccc([N+](=O)[O-])cc23)c2ccccc2n1,11.2 µM (active)
2,CCn1nc(C(=O)N[C@@H](CCSC)c2nc3ccccc3[nH]2)c2ccccc2c1=O,inactive
3,O=C(Cc1ccc(S(=O)(=O)N2CCOCC2)s1)NCCC(c1ccccc1)c1ccccc1,10 µM (active)
4,Cc1ccc(N=C2NC(=O)/C(=C/C=C/c3ccco3)S2)cc1C,5.01 µM (active)
5,Nc1ccccc1S(=O)(=O)NC1=NCCCCC1,inactive
6,N#Cc1c(SCC(=O)Nc2nc3ccccc3s2)sc2c(O)cc(=O)[nH]c12,8.91 µM (active)
7,CC1(C)CC(=O)C=C(NCc2cccs2)C1,inactive
8,CCC/C(O)=C1\C(=O)CC(C)(C)CC1=Nc1ccc(OC)cc1OC,inactive
9,CCOC(=O)N1CCC(NC(=O)c2ccc(OC)c(CN3CC(=O)N4CCCC4C3=O)c2)CC1 (stereo not drawn),inactive
10,CC(C)(C)OC(=O)C[C@H]1C/C=C\C[C@H](CC(=O)N(CCO)Cc2ccccc2)C(=O)NC[C@H](c2ccccc2)OC1=O,inactive
11,NS(=O)(=O)c1ccc(NC(=O)CN2CCCCC2)cc1,inactive
12,CCC(CO)Nc1nc(CN2CCCCC2)nc2scc(-c3ccccc3)c12 (stereo not drawn),inactive
13,O=C(O)CCn1c(C2CCCCC2)nc2ccccc21,inactive
14,O=C(Nc1ccccc1)c1cc(Cl)nc2ccccc12,inactive
15,CCOC(=O)N1CCN(C(=O)CN(c2ccc(C)c(C)c2)S(=O)(=O)c2ccccc2)CC1,inactive
16,O=C(O)CC1(CC(=O)Nc2ccc3ccccc3c2)CCCCC1,inactive
17,O=C(OCC(=O)N1CCCCC1)c1cc2ccccc2cc1O,inactive
18,CCOc1ccc(CCn2c(-c3ccco3)nc3ccccc3c2=O)cc1OCC,inactive
19,CCc1cc2c(=O)c(-c3nc4ccccc4n3C)coc2c(CN2CCCCC2C)c1O (stereo not drawn),inactive
20,COc1ccc(-n2c(=S)[nH]c3cc(C(=O)NCc4ccc(F)cc4)ccc3c2=O)c(OC)c1,inactive
21,Cc1ccccc1OCc1nc2ccccc2c(=O)n1N,inactive
22,COc1ccc(OCC(=O)Nc2ccccc2OC)cc1,inactive
23,Cn1c(=O)[nH]c(=O)c2c1nc(NCc1ccccc1)n2CCCc1ccccc1,inactive
24,O=S(=O)(c1ccccc1)N(CC1CO1)c1cc(Cl)ccc1Cl (stereo not drawn),inactive

row,Structure (SMILES),Potency
1,COc1ccc(/C=C2/SC(=S)N(c3ccc(S(=O)(=O)Nc4nccs4)cc3)C2=O)cc1,3.16 µM (active)
2,Cc1noc(/C=C/NCc2cccnc2)c1S(=O)(=O)N(C)CC(=O)N1CCc2ccccc21,inactive
3,Cc1cc(N=Nc2ccc(C)c(N=Nc3cc(C)c(N)cc3N)c2)c(N)cc1N,inactive
4,NS(=O)(=O)c1ccc(N=Nc2c(O)c(C(=O)O)cc3ccccc23)cc1,5.62 µM (active)
5,Cc1cc(NC(=O)COC(=O)CCCOc2ccc(Cl)cc2C)no1,inactive
6,CCC(C(=O)Nc1nnc(-c2ccco2)s1)c1ccccc1 (stereo not drawn),inactive
7,CC1CCCCN1CCNC(=O)c1cnn2ccccc12 (stereo not drawn),inactive
8,Cc1cc(N2CCC(C(=O)NC3CC3)CC2)nc(-c2ccccc2)n1,inactive
9,CCCCc1ccc(/C=C2/C(=O)ON=C2c2ccccc2)s1,inactive
10,O=C(CN1CCC(O)CC1)N1c2ccccc2C=Cc2ccccc21,inactive
11,CC1CCCC(N2CCN(C(=O)c3cccc(F)c3)CC2)C1 (stereo not drawn),inactive
12,CN(C)c1ccc(-c2ccccc2)nn1,inactive
13,COc1cc(C)c(S(=O)(=O)NCc2ccc3c(c2)OCO3)cc1C,inactive
14,O=C(NC(=S)N1CCCc2ccccc21)c1ccc([N+](=O)[O-])cc1,inactive
15,CC(=O)COc1ccc2c(-c3ccccc3)cc(=O)oc2c1,inactive
16,CCCNC(=O)NCc1ccc(N2CCCC2=O)cc1,inactive
17,CCN1C(=O)C(NC(C)=O)c2cc(OC)ccc21 (stereo not drawn),inactive
18,CCn1c(SCC(=O)NCCc2ccccc2)nnc1-c1cccs1,inactive
19,Cc1ccc(S(=O)(=O)N2CCOCC2)cc1NC(=O)CN1C(=O)NC(C)(c2ccc(Cl)cc2Cl)C1=O (stereo not drawn),inactive
20,O=C(COC(=O)c1cccc(S(=O)(=O)N2CCc3ccccc32)c1)NC1CCS(=O)(=O)C1 (stereo not drawn),inactive
21,O=C(NCCCN1CCCC1=O)c1cccc(N2CCCC2=O)c1,inactive
22,Cc1cc(C)n2cc(CSc3nnnn3-c3ccccc3C)nc2n1,inactive
23,Cc1ccc(NC(=O)CCC(=O)OC(C)C(=O)c2ccccc2)cc1 (stereo not drawn),inactive
24,Cc1ccc(/C(N)=N/OC(=O)Oc2ccccc2)cc1,inactive
